# Assay results taken from PubChem BioAssay.
# Columns and labels:
# PEG-3 [1] = target: PEG-3 (UniProt Q6IN02); test: inhibition of PEG-3 promoter-driven reporter – cell-based, HeLa, luciferase, CREF/GAPDH counter-screen panel, dose response (AID 624167); settings: CREF/GAPDH counter-screens; HeLa PEG-Prom luciferase reporter, overnight, run 1, dose range 1, at 100 µM (top of the series) unless noted
# PEG-3 [2] = target: PEG-3 (UniProt Q6IN02); test: as above; settings: CREF/GAPDH counter-screens; HeLa PEG-Prom luciferase reporter, overnight, run 2, dose range 1, at 100 µM (top of the series) unless noted
# Sequence of PEG-3 (Q6IN02 whole entry, looked up): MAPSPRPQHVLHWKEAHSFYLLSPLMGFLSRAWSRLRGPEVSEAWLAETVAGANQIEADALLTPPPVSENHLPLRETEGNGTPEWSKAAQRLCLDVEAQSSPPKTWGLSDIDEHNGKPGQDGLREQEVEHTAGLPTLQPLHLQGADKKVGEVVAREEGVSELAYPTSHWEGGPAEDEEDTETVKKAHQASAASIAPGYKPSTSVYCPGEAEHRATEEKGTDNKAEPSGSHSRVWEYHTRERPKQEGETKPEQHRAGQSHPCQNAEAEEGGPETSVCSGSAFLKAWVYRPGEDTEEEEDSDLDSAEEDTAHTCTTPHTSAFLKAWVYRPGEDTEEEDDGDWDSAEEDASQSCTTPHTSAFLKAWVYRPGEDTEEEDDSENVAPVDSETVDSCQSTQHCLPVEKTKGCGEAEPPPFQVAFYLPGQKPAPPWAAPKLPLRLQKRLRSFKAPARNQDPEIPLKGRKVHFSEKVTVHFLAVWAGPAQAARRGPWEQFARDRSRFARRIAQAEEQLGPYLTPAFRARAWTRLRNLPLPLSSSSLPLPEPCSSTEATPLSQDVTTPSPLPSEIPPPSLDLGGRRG
Structure (SMILES),inhibition (PEG-3 [1]) [%],inhibition (PEG-3 [2])
N#C/C(=C\c1cccc([N+](=O)[O-])c1)C(=O)NCc1ccc(Cl)cc1,99.3,101%
COC(=O)CSC1=NS(=O)(=O)c2ccccc21,66.3,98%
CCc1ccc(OCCNc2cc(N3CCNC(C)C3)ccc2[N+](=O)[O-])cc1 (stereo unspecified),99.6,101%
Cc1nc(N2CCN(c3ccccc3O)CC2)c2c(-c3ccccc3)csc2n1,94.8,94%
CCN(C(=O)CSc1nc2n[nH]c(C)c2c(=N)n1-c1ccc(Cl)c(C)c1)c1cccc(C)c1,70.5,78%
CCCCN(C)C(=O)c1ccc(Nc2nc(C(N)CCc3ccccc3)cs2)nc1 (stereo unspecified),98.6,94.6%
CN(C)CCNc1ncnc2c1sc1nc(N3CCCC3)c3c(c12)CC(C)(C)OC3,99.7,102%
Cn1cc(CN2CCCC(C(=O)Nc3ccc(-c4cccc(F)c4)cc3)C2)cn1 (stereo unspecified),101,102%
COc1ccc(NC(=O)Nc2nc(C(N)C3CCCCC3)cs2)cc1 (stereo unspecified),101,99%
COc1cccc2c1C(=N)c1c(O)c3c(c(O)c1C2=O)CC(O)(C(C)=O)CC3OC1CC(N)C(O)C(C)O1 (stereo unspecified),99.1,102%
Cc1c(OCC(=O)NC2CC(C)(C)NC(C)(C)C2)ccc2c1oc(=O)c1ccccc12,98,101%
CCCCC(=O)NC(c1ccccc1Cl)c1ccc2cccnc2c1O (stereo unspecified),70.2,87.3%
CC1=C(CC[C@@H](C)CO)OC2CC3C4CCC5CC(O)CCC5(C)C4CC(=O)C3(C)C12 (stereo partly specified),88.8,83.2%
COc1ccc(/C=C/C(=O)c2ccc3c4c(cccc24)CC3)cc1OC,101,102%
O=C(C[n+]1ccc(-c2cc(C(=O)Nc3cccc(C(F)(F)F)c3)c3ccccc3n2)cc1)c1cccc([N+](=O)[O-])c1,101,102%
Cc1cc(C)c2sc(N(CCCN(C)C)C(=O)c3ccc(S(=O)(=O)N(C)Cc4ccccc4)cc3)nc2c1,98.7,101%
COc1ccccc1CCNC(=O)C1CCN(c2nnc(C)c3c(C)n(-c4ccc(C)cc4)nc23)CC1,99,97.3%
O=C1OCCC1Sc1nnc(-c2ccc(Cl)cc2Cl)o1 (stereo unspecified),92.6,94.1%
Oc1ccc(C[C@H]2CNCCN2CCc2cc(C(F)(F)F)cc(C(F)(F)F)c2)cc1,97.5,102%
O=S(=O)(CC(CN1CCCCC1)N1CCCCC1)c1ccccc1 (stereo unspecified),102,102%
C/C(=N\N=C(N)N)c1ccc(Cl)cc1Cl,99.4,101%

Structure (SMILES),inhibition (PEG-3 [1]) [%],inhibition (PEG-3 [2])
COc1ccccc1C1c2ccc3ccccc3c2Oc2ncn(CCCO)c(=N)c21 (stereo unspecified),102,98.3%
c1ccc(CCNc2nc(-c3ccncc3)nc3ccccc23)cc1,52.1,47.8%
CCC(=C(c1ccc(OC)cc1)c1ccc(OC)cc1)c1cn(CC(O)CN2CCN(C)CC2)c2ccccc12 (stereo unspecified),99.5,98.3%
Cc1cc(C)nc(NC(=O)c2c(F)c(F)c(F)c(C(=O)Nc3cc(C)cc(C)n3)c2F)c1,96.5,98.3%
CCN1CCc2c(sc(NC(=O)c3ccc(S(=O)(=O)N4CCCCCC4)cc3)c2C(=O)NC)C1,94.4,94.9%
O=C(C[C@H]1C[C@H](C(=O)N2CCCCC2)[C@@]2(CCc3ccccc3)c3[nH]c4ccc(Cl)cc4c3CCN2C1=O)NCCc1ccccn1,94,93.1%
CCN(CC)CCNc1cccc2sc3ccccc3c(=O)c12,94.6,95.9%
CSc1ccc2c(c1)C(N1CCN(C)CC1)Cc1ccccc1S2 (stereo unspecified),102,98.9%
Cc1nn(-c2ccccc2Cl)c(Cl)c1/C=N/Nc1nc2ccccc2s1,57.6,47.3%
COc1ccc(C(O)(CCC(C)C)C(CN2CCOCC2)c2ccccc2)cc1 (stereo unspecified),96.5,101%
NCCc1c(-c2ccccc2)n(-c2ccccc2)c2ccccc12,97.5,102%
COc1ccc(CCNC(=O)c2cc3c(=O)n4ccccc4nc3n(C3CCCCC3)c2=N)cc1,102,102%
CN(C)CCCNc1ncnc2oc(-c3ccccc3)c(-c3ccccc3)c12,102,101%
NC1=NC[C@H](Cc2ccccc2)N1CCc1cc(C(F)(F)F)cc(C(F)(F)F)c1,101,101%
COc1ccc2sc(N(CCCN(C)C)C(=O)c3ccc(S(=O)(=O)N4CCCc5ccccc54)cc3)nc2c1,98.4,102%
CCN(Cc1ccccc1)S(=O)(=O)c1ccc(C(=O)N(CCCN(C)C)c2nc3cc4c(cc3s2)OCCO4)cc1,99.4,101%
COc1ccc(-n2ncc3c(N(C)C4CCCCC4)ncnc32)cc1,96.6,89.4%
CC(=O)OCCNc1cc(SCc2ccco2)c2nonc2c1[N+](=O)[O-],100,98.1%
CN(C)CC1CCC/C(=C\c2ccc(OC(=O)/C=C/c3ccccc3)cc2)C1=O (stereo unspecified),97.5,102%
COc1cc(/C=C2\SC(=S)N(CCC(=O)N3CCCCC3)C2=O)cc(OC)c1OC,98.1,99%
CCc1nc(Nc2ccc(N3CCN(C(C)=O)CC3)cc2)c2oc3ccccc3c2n1,101,99.9%

Structure (SMILES),inhibition (PEG-3 [1]) [%],inhibition (PEG-3 [2])
COc1ccccc1NC(=O)Nc1nc(C(N)CCc2ccccc2)cs1 (stereo unspecified),95.9,102%
Cc1ccc(S(=O)(=O)CCSC(=N)N)cc1,101,93.6%
CCn1cc(C(=O)NCCC(C)C)c(=O)c2cc(F)c(N3CCN(C(=O)c4ccco4)CC3)cc21,32.2,"101% [run 2, dose range 1, at 50 µM]"
O=C(NC1CCCCC1)Sc1ccc(Cl)cc1,102,101%
COc1cccc(NC(=O)Nc2cccc(C(=O)O)c2)c1,87,81.3%
CCCc1nc(SCC(=O)N2CCCc3ccccc32)c2c(=O)n(C)c(=O)n(C)c2n1,99.2,96.2%
COc1ccc(C2c3ccc4ccccc4c3Oc3ncn(CCO)c(=N)c32)cc1OC (stereo unspecified),99.1,101%
Cc1ccc(NCCN(C)C)c2c(=O)c3cc(O)ccc3sc12,97.5,102%
NC(c1csc(Nc2nccc(C(F)(F)F)n2)n1)C1CCCCC1 (stereo unspecified),98.2,99.1%
CN(C)C(=O)c1cccc(-c2cnc3c(NC=O)cc(-c4cccc(C(F)(F)F)c4)cn23)c1,89.1,93.6%
CN(C)CC1CCC/C(=C/c2ccc(Cl)cc2)C1=O (stereo unspecified),102,98.7%
CC(C)(C)c1ccc(OCCCNCc2ccccc2)cc1,99.8,98%
COc1ccc(N(Cc2cc3cc(OC)ccc3[nH]c2=O)S(=O)(=O)c2ccc(NC(C)=O)cc2)cc1,89.7,89.7%
CCCCCCCCNCCS(=O)(=O)NCc1ccc(OC)cc1,98.9,95.7%
C[C@@H](NCCCn1cnc2c(OCc3ccccc3)ncnc21)c1cccc2ccccc12,94.9,101%
N#Cc1c(N)nc(SCc2ccncc2)c(C#N)c1-c1cccs1,94.6,99.2%
CNCC[C@@H](Oc1ccc(C(F)(F)F)cc1)c1ccccc1,98.7,100%
O=S(=O)(N[C@H]1C[C@@H](NS(=O)(=O)OCC(Cl)(Cl)Cl)C2CCCCC21)OCC(Cl)(Cl)Cl (stereo partly specified),99.2,101%
CCCN1CCc2c(sc(NC(=O)c3ccc(S(=O)(=O)N4CCN(C(=O)OCC)CC4)cc3)c2C(N)=O)C1,78.5,85.4%
Cc1ccccc1NC(=O)Nc1nc(C(N)C2CCCCC2)cs1 (stereo unspecified),98.9,99.7%
O/N=C(\c1ccc(Cl)cc1Cl)c1ncc(C(F)(F)F)cc1Cl,86,97.3%

Structure (SMILES),inhibition (PEG-3 [1]) [%],inhibition (PEG-3 [2])
COc1ccc(C2c3ccc4ccccc4c3Oc3ncn(CCCO)c(=N)c32)cc1 (stereo unspecified),102,101%
O=C(Cc1csc(Nc2nc(=S)[nH]c3ccccc23)n1)NCc1ccccc1Cl,-6.11,-45.6%
Cc1ccc(NS(=O)(=O)c2cc3c4c(cccc4c2)C(=O)NC3=O)cc1C,71.4,66.9%
O=S(=O)(/N=C(/Sc1ccccc1)c1ccccc1)c1ccccc1,102,101%
CCOc1cccc2sc(N(CCCN(C)C)C(=O)c3ccc(S(=O)(=O)N(CC)Cc4ccccc4)cc3)nc12,102,101%
CC(C)CC(N)c1csc(NC(=O)Nc2ccccc2C(C)C)n1 (stereo unspecified),99,101%
CN1CCC(N(C)C(=O)/C=C/c2cn(-c3ccccc3)nc2-c2cccs2)CC1,102,102%
Cc1ccc(-c2cc(C(=O)Nc3nccs3)c3ccccc3n2)c(C)c1,34,56.2%
COc1ccc(NC(=O)N(C)[C@H]2C[C@H]3c4[nH]c5ccc(-c6cccc(C)c6)cc5c4CCN3C[C@H]2[C@H](C)O)cc1,98.4,97.1%
O=C(CCN1C(=O)/C(=C/c2ccc(F)cc2)SC1=S)N[C@@H](CO)Cc1ccccc1,36.9,72%
CC(=O)Nc1ccc(Nc2nc(C)c([N+](=O)[O-])c(Nc3ccccc3)n2)cc1,99.5,93.4%
COc1cc(-c2cc(C(=O)N(C)Cc3ccccc3)c3ccccc3n2)cc(OC)c1OC,79.4,94.8%
Cc1cc(C)cc(NC(=O)Cn2c(=O)oc3cc(S(=O)(=O)N4CCC(C)CC4)ccc32)c1,19.2,47.7%
N=c1c2c(-c3ccccc3)c(-c3ccccc3)n(Cc3ccccc3)c2ncn1CCO,96.4,97.6%
COc1cc(-c2cc(C(=O)Nc3cc(S(=O)(=O)N4CCOCC4)ccc3C)c3ccccc3n2)cc(OC)c1OC,55.1,61.8%
CCCc1ccc(C(=O)O/N=C(\N)c2ccccn2)cc1,99.7,102%
CCc1ccc(O)c(CNCCNCc2cc(CC)ccc2O)c1,102,101%
Cc1cc(/C=c2/sc3nc4ccccc4n3c2=O)c(C)n1-c1ccccn1,84.1,84.5%
OC[C@@H]1[C@@H](c2ccc(Cl)cc2)C(c2cccc(Cl)c2)=NN1c1ccccc1,102,101%
CCC1CCCCN1S(=O)(=O)c1ccc(C(=O)N(CCCN(C)C)c2nc3cc4c(cc3s2)OCO4)cc1 (stereo unspecified),101,96.1%
